Laboratory results taken from the supplement of paper PMC6555819.

Tests used:
Assay in all cases: PBM binding z-score (relative to random genomic background probes); higher = stronger binding; sequences stand for … in GC…GCGATTGACAGCGTAGAATGAAGG
[1] = test system: FXR:RXRa (NR concentration 270 nM, RXRa partner concentration 90 nM)
Outline: (§1)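 Antibodies against each partner of ligand-free nuclear receptor dimers (one per run) detected binding on custom Agilent 4×180K protein-binding microarrays after 1 h incubation. The double-stranded probes had 34-nt variable regions carrying direct-repeat seeds, single-nucleotide variants, half-site ablations and random human genomic background sequences. Binding z-scores, from regression-normalized fluorescence, use the random background probes as reference.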

[2] = test system: LXRa:RXRa (NR concentration 270 nM, RXRa partner concentration 90 nM)
Outline: as §1

[3] = test system: LXRa homodimer (NR concentration 270 nM)
Outline: as §1

[4] = test system: LXRb:RXRa (NR concentration 270 nM, RXRa partner concentration 90 nM)
Outline: as §1

[5] = test system: LXRb homodimer (NR concentration 270 nM)
Outline: as §1

[6] = test system: PPARa:RXRa (NR concentration 270 nM, RXRa partner concentration 90 nM)
Outline: as §1

[7] = test system: PPARg:RXRa (NR concentration 180 nM, RXRa partner concentration 90 nM)
Outline: as §1

[8] = test system: PPARg:RXRa 270nM:90nM, anti-RXR (NR concentration 270 nM, RXRa partner concentration 90 nM)
Outline: as §1

[9] = test system: PPARg:RXRa 30nM:10nM, anti-RXR (NR concentration 30 nM, RXRa partner concentration 10 nM)
Outline: as §1

[10] = test system: PPARg:RXRa 90nM:30nM, anti-RXR (NR concentration 90 nM, RXRa partner concentration 30 nM)
Outline: as §1

[11] = test system: PPARg:RXRa DBDmut IVT, anti-RXR (DBD mutation: RXRa K156A/R161A, NR concentration 270 nM, RXRa partner concentration 90 nM)
Outline: as §1

[12] = test system: PPARg:RXRa IVT, anti-PPARg (NR concentration 270 nM, RXRa partner concentration 90 nM)
Outline: as §1

[13] = test system: PPARg DBDmut:RXRa IVT, anti-PPARg (DBD mutation: PPARg1 K132A/R137A, NR concentration 270 nM, RXRa partner concentration 90 nM)
Outline: as §1

[14] = test system: PPARg DBDmut IVT, anti-PPARg (DBD mutation: PPARg1 K132A/R137A, NR concentration 270 nM)
Outline: as §1

[15] = test system: PPARg homodimer (NR concentration 180 nM)
Outline: as §1

[16] = test system: PXR:RXRa (NR concentration 270 nM, RXRa partner concentration 90 nM)
Outline: as §1

[17] = test system: PXR homodimer (NR concentration 270 nM)
Outline: as §1

[18] = test system: RARa:RXR (NR concentration 270 nM, RXRa partner concentration 90 nM)
Outline: as §1

[19] = test system: RARa homodimer (NR concentration 270 nM)
Outline: as §1

[20] = test system: RARb:RXRa (NR concentration 270 nM, RXRa partner concentration 90 nM)
Outline: as §1

Sequence: GGAACGAGGGCAAAGTTGATAGCGTCTGTCGACG
- PBM binding z-score [1]: 1.43
- PBM binding z-score [2]: 1.07
- PBM binding z-score [3]: -0.457
- PBM binding z-score [4]: 0.901
- PBM binding z-score [5]: -0.56
- PBM binding z-score [6]: 4.27
- PBM binding z-score [7]: 7.58
- PBM binding z-score [8]: 7.44
- PBM binding z-score [9]: 6.55
- PBM binding z-score [10]: 7.74
- PBM binding z-score [11]: 4.61
- PBM binding z-score [12]: 4.26
- PBM binding z-score [13]: 0.324
- PBM binding z-score [14]: -0.0322
- PBM binding z-score [15]: 0.905
- PBM binding z-score [16]: 1.2
- PBM binding z-score [17]: -0.0837
- PBM binding z-score [18]: 1.7
- PBM binding z-score [19]: -0.604
- PBM binding z-score [20]: 2.48

Sequence: ATCTCTAGGTATCCAAGTTCAGTGAATGCCGAAC
- PBM binding z-score [1]: 0.313
- PBM binding z-score [2]: 0.879
- PBM binding z-score [3]: 2
- PBM binding z-score [4]: 0.57
- PBM binding z-score [5]: 0.976
- PBM binding z-score [6]: 0.511
- PBM binding z-score [7]: 0.0341
- PBM binding z-score [8]: 0.21
- PBM binding z-score [9]: 0.21
- PBM binding z-score [10]: 0.503
- PBM binding z-score [11]: 0.377
- PBM binding z-score [12]: 0.859
- PBM binding z-score [13]: 0.495
- PBM binding z-score [14]: 0.766
- PBM binding z-score [15]: 1.01
- PBM binding z-score [16]: 1.5
- PBM binding z-score [17]: 1.56
- PBM binding z-score [18]: 0.618
- PBM binding z-score [19]: 0.883
- PBM binding z-score [20]: 0.966

Sequence: AATACAGGGTCACTAGGCAAGAGTAGGTACGAAT
- PBM binding z-score [1]: 6.39
- PBM binding z-score [2]: 4.96
- PBM binding z-score [3]: 0.866
- PBM binding z-score [4]: 3.82
- PBM binding z-score [5]: 1.1
- PBM binding z-score [6]: 5.59
- PBM binding z-score [7]: 7.09
- PBM binding z-score [8]: 5.74
- PBM binding z-score [9]: 3.03
- PBM binding z-score [10]: 4.6
- PBM binding z-score [11]: 3.19
- PBM binding z-score [12]: 4.81
- PBM binding z-score [13]: 1.06
- PBM binding z-score [14]: 0.858
- PBM binding z-score [15]: 2.63
- PBM binding z-score [16]: 3.06
- PBM binding z-score [17]: 0.322
- PBM binding z-score [18]: 4.1
- PBM binding z-score [19]: 1.16
- PBM binding z-score [20]: 4.13

Sequence: CTCGAAAGGTGGGTTGAGGTGAGTATACGGATAA
- PBM binding z-score [1]: 0.825
- PBM binding z-score [2]: 0.397
- PBM binding z-score [3]: 0.00532
- PBM binding z-score [4]: 1.1
- PBM binding z-score [5]: 0.353
- PBM binding z-score [6]: 1.22
- PBM binding z-score [7]: 0.158
- PBM binding z-score [8]: 0.31
- PBM binding z-score [9]: -0.0559
- PBM binding z-score [10]: -0.00652
- PBM binding z-score [11]: 0.207
- PBM binding z-score [12]: 0.842
- PBM binding z-score [13]: 0.168
- PBM binding z-score [14]: 0.0199
- PBM binding z-score [15]: 0.652
- PBM binding z-score [16]: 1.01
- PBM binding z-score [17]: 0.754
- PBM binding z-score [18]: 1.22
- PBM binding z-score [19]: 0.749
- PBM binding z-score [20]: 0.866

Sequence: TAGCCTAGGTCAGATCGGGACAGTATACGCTATA
- PBM binding z-score [1]: 3.31
- PBM binding z-score [2]: 1.3
- PBM binding z-score [3]: -0.0323
- PBM binding z-score [4]: 1.07
- PBM binding z-score [5]: -0.146
- PBM binding z-score [6]: 1.82
- PBM binding z-score [7]: 0.86
- PBM binding z-score [8]: 0.922
- PBM binding z-score [9]: 0.0788
- PBM binding z-score [10]: 0.727
- PBM binding z-score [11]: 0.601
- PBM binding z-score [12]: 1.73
- PBM binding z-score [13]: -0.45
- PBM binding z-score [14]: -0.46
- PBM binding z-score [15]: 0.479
- PBM binding z-score [16]: 1.74
- PBM binding z-score [17]: -0.545
- PBM binding z-score [18]: 1.11
- PBM binding z-score [19]: -0.615
- PBM binding z-score [20]: 3.11

Sequence: TTACCAAGGTGAAAGTTCGTTGATGCACGCCTTG
- PBM binding z-score [1]: 1.93
- PBM binding z-score [2]: 1.83
- PBM binding z-score [3]: 0.114
- PBM binding z-score [4]: 1.35
- PBM binding z-score [5]: -0.561
- PBM binding z-score [6]: 4.14
- PBM binding z-score [7]: 6.03
- PBM binding z-score [8]: 6.53
- PBM binding z-score [9]: 4.84
- PBM binding z-score [10]: 6.63
- PBM binding z-score [11]: 1.85
- PBM binding z-score [12]: 4.23
- PBM binding z-score [13]: 0.268
- PBM binding z-score [14]: 0.287
- PBM binding z-score [15]: 0.78
- PBM binding z-score [16]: 2.73
- PBM binding z-score [17]: 1.54
- PBM binding z-score [18]: 2.73
- PBM binding z-score [19]: 0.264
- PBM binding z-score [20]: 2.24

Sequence: TATACAGGGTCAGAGGCCAGAGTACGAATGTCGA
- PBM binding z-score [1]: 4.14
- PBM binding z-score [2]: 3.96
- PBM binding z-score [3]: 0.791
- PBM binding z-score [4]: 2.95
- PBM binding z-score [5]: 1.8
- PBM binding z-score [6]: 4.29
- PBM binding z-score [7]: 5.34
- PBM binding z-score [8]: 5.19
- PBM binding z-score [9]: 3.23
- PBM binding z-score [10]: 4.52
- PBM binding z-score [11]: 1.65
- PBM binding z-score [12]: 3.65
- PBM binding z-score [13]: 2.26
- PBM binding z-score [14]: 1.28
- PBM binding z-score [15]: 2.24
- PBM binding z-score [16]: 2.83
- PBM binding z-score [17]: 0.79
- PBM binding z-score [18]: 3.74
- PBM binding z-score [19]: 1.13
- PBM binding z-score [20]: 3.72

Sequence: CTCGAAAGCTCGTGCTCAGGTGAGTATACCAAAC
- PBM binding z-score [1]: -0.575
- PBM binding z-score [2]: -0.866
- PBM binding z-score [3]: -0.669
- PBM binding z-score [4]: -0.84
- PBM binding z-score [5]: -0.65
- PBM binding z-score [6]: -0.803
- PBM binding z-score [7]: -0.599
- PBM binding z-score [8]: -0.812
- PBM binding z-score [9]: -0.841
- PBM binding z-score [10]: -0.913
- PBM binding z-score [11]: -0.844
- PBM binding z-score [12]: -0.272
- PBM binding z-score [13]: -1.04
- PBM binding z-score [14]: -0.415
- PBM binding z-score [15]: -0.882
- PBM binding z-score [16]: -0.746
- PBM binding z-score [17]: -0.669
- PBM binding z-score [18]: -0.62
- PBM binding z-score [19]: -1.18
- PBM binding z-score [20]: -1.07

Sequence: CTAGACAGGTGAAAGGTAACTCAGTCTGGTACGC
- PBM binding z-score [1]: 0.53
- PBM binding z-score [2]: 0.864
- PBM binding z-score [3]: -0.332
- PBM binding z-score [4]: 0.732
- PBM binding z-score [5]: -0.56
- PBM binding z-score [6]: 3.4
- PBM binding z-score [7]: 6.11
- PBM binding z-score [8]: 6.66
- PBM binding z-score [9]: 5.12
- PBM binding z-score [10]: 6.47
- PBM binding z-score [11]: 1.94
- PBM binding z-score [12]: 3.43
- PBM binding z-score [13]: 0.142
- PBM binding z-score [14]: 0.0221
- PBM binding z-score [15]: 0.635
- PBM binding z-score [16]: 0.951
- PBM binding z-score [17]: -0.397
- PBM binding z-score [18]: 1.91
- PBM binding z-score [19]: -0.0814
- PBM binding z-score [20]: 1.22
